Molecules are shown by their SMILES. ± gives the standard deviation of the averaged measurements.

The record followed here is the supplement of paper PMC6522484.

The first test relates to HCT116. Briefly: TCF/Wnt firefly luciferase reporter signal relative to plate median (fraction of plate median); higher = higher Wnt reporter signal. Particulars: 10 µM; treatment time 24 h; reporter: TCF4/Wnt. In a few lines:
(§1)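 Each value averages two independent replicates in which the well signal was normalised to the plate median (webcellHTS2, additive, without log transformation). The signal was firefly luciferase or CellTiterGlo luminescence, read on parallel plates with a Tecan F500. The cells were colorectal cancer lines with stable lentiviral TCF/Wnt firefly luciferase reporters in 384-well plates, dosed 24 h after seeding with kinase inhibitor library compounds at a final 10 µM for 24 h.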
For the compound `Cc1ccc(F)c(NC(=O)Nc2ccc(-c3cccc4[nH]nc(N)c34)cc2)c1` [Linifanib (ABT-869)], the “TCF/Wnt firefly luciferase reporter signal” value amounted to 0.906 ± 0.15.
Consider `N#CC(=C(/N)Sc1ccccc1N)/C(C#N)=C(\N)Sc1ccccc1N`, for which the “TCF/Wnt firefly luciferase reporter signal” value amounted to 0.95 ± 0.071.
Same read-out and setting: the result for `c1cncc(CN2CCC(n3ncc4c(N5CCOCC5)nc(-c5ccc6[nH]ccc6c5)nc43)CC2)c1` reads 0.897 ± 0.16; that for `CCn1c(-c2nonc2N)nc2c(C#CC(C)(C)O)ncc(OC[C@H]3CCCNC3)c21`, 1.65 ± 0.41.

The subject of the next test is SW480. Described as above. Particulars: 10 µM; treatment time 24 h; reporter: 7TFP. In a few lines: as §1
Turning to `CC(C)(C)c1cc(/C=C(\C#N)C(N)=S)cc(C(C)(C)C)c1O` [Tyrphostin AG 879 (AG 879)], the “TCF/Wnt firefly luciferase reporter signal” value was determined as 0.878 ± 0.041.
`C=CC(=O)Nc1cc2c(Nc3ccc(F)c(Cl)c3)ncnc2cc1OCCCN1CCOCC1` [CI-1033 (Canertinib)]: the “TCF/Wnt firefly luciferase reporter signal” value turned out to be 0.771 ± 0.32.
`NCC(=O)Nc1ccc(-n2nc(C(F)(F)F)cc2-c2ccc3c(ccc4ccccc43)c2)cc1`: the “TCF/Wnt firefly luciferase reporter signal” value was 1.3 ± 0.057.
For the compound `COc1ccc(-c2cc3c(C)nc(N)nc3n([C@H]3CC[C@H](OCCO)CC3)c2=O)cn1`, the “TCF/Wnt firefly luciferase reporter signal” value is 0.725 ± 0.043.
Same read-out and setting: the result for `Clc1ccc(C2(c3ccc(-c4cn[nH]c4)cc3)CCNCC2)cc1` reads 1.33 ± 0.021.
Turning to `C[S+]([O-])c1ccc(-c2nc(-c3ccc(F)cc3)c(-c3ccncc3)[nH]2)cc1` (centres undefined), the “TCF/Wnt firefly luciferase reporter signal” value was 0.935 ± 0.064.
On to `C=CC(=O)Nc1ccc2ncnc(Nc3ccc(OCc4cccc(F)c4)c(Cl)c3)c2c1`, for which the “TCF/Wnt firefly luciferase reporter signal” value was 1.09 ± 0.11.
For the compound `CCn1nnc2c(N3CCOCC3)nc(-c3ccc(NC(=O)Nc4ccc(C(=O)N5CCN(C)CC5)cc4)cc3)nc21`, the “TCF/Wnt firefly luciferase reporter signal” value came to 0.821 ± 0.054.
On to `O=c1cc(N2CCOCC2)oc2c(-c3cccc4c3sc3ccccc34)cccc12`, for which the “TCF/Wnt firefly luciferase reporter signal” value came to 1.1 ± 0.042.
The same measure, in the same setting: as for `Cc1cnc(Nc2ccc(N3CCN(C)CC3)cc2)nc1Nc1cccc(S(=O)(=O)NC(C)(C)C)c1`, the figure is 0.613 ± 0.3; as for `COc1ccc(S(=O)(=O)N(C(C)=O)c2ccccc2/C=C/c2cc[n+]([O-])cc2)cc1`, 0.7 ± 0.083.
As for `COc1cc2ncnc(Nc3ccc(F)c(Cl)c3)c2cc1OCCCN1CCOCC1` [Gefitinib (Iressa)], the “TCF/Wnt firefly luciferase reporter signal” value amounted to 1.02 ± 0.039.
As for `CN1CCN(c2cccc(Nc3nc4c(-c5ccc(S(C)(=O)=O)cc5)cccn4n3)c2)CC1`, the “TCF/Wnt firefly luciferase reporter signal” value stood at 1.34 ± 0.56.
For `CC(=O)Nc1nc(C)c(-c2ccc(Cl)c(S(=O)(=O)NCCO)c2)s1`, the “TCF/Wnt firefly luciferase reporter signal” value stood at 0.944 ± 0.033.
Regarding `CCC[C@H](NC(=O)/C(C#N)=C/c1cccc(Br)n1)c1ccccc1`, the “TCF/Wnt firefly luciferase reporter signal” value was 0.037 ± 0.0048.
As to `CCS(=O)(=O)c1cccc(-c2cc(C(=O)NC3CCN(C)CC3)c(C)c3[nH]c4ncc(C)cc4c23)c1`, the “TCF/Wnt firefly luciferase reporter signal” value is 0.834 ± 0.1.
Turning to `CC(C)n1nc(-c2ccc3oc(N)nc3c2)c2c(N)ncnc21`, the “TCF/Wnt firefly luciferase reporter signal” value is 0.704 ± 0.15.
`COc1cc2c(N3CCN(C(=O)Nc4ccc(OC(C)C)cc4)CC3)ncnc2cc1OCCCN1CCCCC1` [Tandutinib (MLN518)]: the “TCF/Wnt firefly luciferase reporter signal” value is 1.33 ± 0.05.
Regarding `O=C1NC(=O)C(c2ccccc2[N+](=O)[O-])=C1Nc1ccc(O)c(Cl)c1`, the “TCF/Wnt firefly luciferase reporter signal” value was determined as 1.07 ± 0.12.
With `COc1cccc(-c2cc(=O)c3ccccc3o2)c1N`, the “TCF/Wnt firefly luciferase reporter signal” value stood at 1.27 ± 0.65.
`Cc1ccc(NC(=O)c2ccc(CN3CCN(C)CC3)cc2)cc1Nc1nccc(-c2cccnc2)n1` [Imatinib (Gleevec)]: the “TCF/Wnt firefly luciferase reporter signal” value came to 1.39 ± 0.22.
`COc1cc2c(Nc3ccc(NC(=O)c4ccccc4)cc3)ncnc2cc1OCCCN1CCOCC1`: the “TCF/Wnt firefly luciferase reporter signal” value turned out to be 1.43 ± 0.057.
Regarding `CC(C)CC(=O)Nc1n[nH]c2c1CN(C(=O)C1CCN(C)CC1)C2(C)C`, the “TCF/Wnt firefly luciferase reporter signal” value was determined as 0.836 ± 0.064.
In the case of `CNC(=O)Nc1ccc(-c2nc(N3CC4CCC(C3)O4)c3cnn(C4CCC5(CC4)OCCO5)c3n2)cc1`, the “TCF/Wnt firefly luciferase reporter signal” value is 0.876 ± 0.1.
Still for that read-out and setting: the result for `CCOc1cc2ncc(C#N)c(Nc3ccc(OCc4ccccn4)c(Cl)c3)c2cc1NC(=O)/C=C/CN(C)C` [Neratinib (HKI-272)] reads 0.508 ± 0.7; that for `N#CCNC(=O)c1ccc(-c2ccnc(Nc3ccc(N4CCOCC4)cc3)n2)cc1`, 0.923 ± 0.34; that for `Cc1ncc(-c2ccnc(Nc3ccc(S(C)(=O)=O)cc3)n2)n1C(C)C`, 0.793 ± 0.035.
`O=C(O)c1ccc2c(c1)nc(Nc1cccc(Cl)c1)c1ccncc12` [cx-4945 (Silmitasertib)]: the “TCF/Wnt firefly luciferase reporter signal” value turned out to be 0.612 ± 0.1.
In the case of `CC(=O)Nc1cccc(-n2c(=O)n(C3CC3)c(=O)c3c(Nc4ccc(I)cc4F)n(C)c(=O)c(C)c32)c1`, the “TCF/Wnt firefly luciferase reporter signal” value amounted to 2.02 ± 0.042.
As to `Nc1ncnc2c1c(-c1cccc(OCc3ccccc3)c1)cn2C1CC(CN2CCCC2)C1` (centres undefined), the “TCF/Wnt firefly luciferase reporter signal” value was 0.895 ± 0.33.
For the compound `COc1cc2c(Oc3ccc(NC(=O)C4(C(=O)Nc5ccc(F)cc5)CC4)cc3F)ccnc2cc1OCCCN1CCOCC1`, the “TCF/Wnt firefly luciferase reporter signal” value turned out to be 0.838 ± 0.4.
Still for that read-out and setting: as for `CCN1CCN(c2ccc(Nc3cc(N(C)C(=O)Nc4c(Cl)c(OC)cc(OC)c4Cl)ncn3)cc2)CC1`, the figure is 0.921 ± 0.12.
Turning to `Cc1[nH]c(/C=C2\C(=O)Nc3ccccc32)c(C)c1CCC(=O)O`, the “TCF/Wnt firefly luciferase reporter signal” value came out at 1.22 ± 0.16.
`CN1CCN(c2ccc3nc(-c4c(N)c5c(F)cccc5[nH]c4=O)[nH]c3c2)CC1` [Dovitinib Dilactic acid (TKI258 Dilactic acid)]: the “TCF/Wnt firefly luciferase reporter signal” value is 1.09 ± 0.69.
Take `Cc1[nH]c(/C=C2\C(=O)Nc3ccc(S(=O)(=O)Cc4c(Cl)cccc4Cl)cc32)c(C)c1C(=O)N1CCC[C@@H]1CN1CCCC1`: the “TCF/Wnt firefly luciferase reporter signal” value was 1.21 ± 0.028.
Turning to `COc1cc(Nc2ncc(F)c(Nc3ccc4c(n3)NC(=O)C(C)(C)O4)n2)cc(OC)c1OC` [R406(free base)], the “TCF/Wnt firefly luciferase reporter signal” value stood at 1.29 ± 0.042.
In the case of `Cc1ccc(F)c(NC(=O)Nc2ccc(-c3cccc4[nH]nc(N)c34)cc2)c1` [Linifanib (ABT-869)], the “TCF/Wnt firefly luciferase reporter signal” value is 0.872 ± 0.42.
Still for that read-out and setting: as for `N#CC(=C(/N)Sc1ccccc1N)/C(C#N)=C(\N)Sc1ccccc1N`, the figure is 1.59 ± 0.16; as for `c1cncc(CN2CCC(n3ncc4c(N5CCOCC5)nc(-c5ccc6[nH]ccc6c5)nc43)CC2)c1`, 1.16 ± 0.014.
For the compound `CCn1c(-c2nonc2N)nc2c(C#CC(C)(C)O)ncc(OC[C@H]3CCCNC3)c21`, the “TCF/Wnt firefly luciferase reporter signal” value worked out at 1.39 ± 0.23.
